Screening data as filed in PubChem.
CYP2C9 act: CYP2C9 (human) activation. P11712. activation factor at 5 µM. AID 1024. recombinant CYP2C9, luciferin-H conversion, luminescence; hits give high values; factor 1 = untreated enzyme, 0 = blocked. 1.4% of 96,000 active;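 active = activation factor of 2 or more for CYP2C9 at a 5 µM dose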;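 also: 0 = sulfaphenazole-blocked wells and 1 = vehicle-only wells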
PLAP activator: human PLAP activation; P05187; purified PLAP enzyme, luminescent substrate read-out; hits give high values; activation fold at 20 µM; 1.2% of 96,000 active; in the data active = activation fold above about 2
CYP2C19 activ: activators of human cytochrome P450 2C19. recombinant CYP2C19, luciferin-H EGE luminescence; hits give high values; 0 = fully inhibited enzyme, 1 = untreated enzyme. activation factor at 5 µM. 96,000 tested, under 10 active. AID 1025;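 active = activation factor of at least 2 at 5 µM in the primary screen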;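 also: 0 = wells with 2.5 mM tranylcypromine and 1 = vehicle-only wells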
CYP2C19 inh: inhibitors of human CYP2C19. P33261. CYP2C19 Supersomes, luciferin-H EGE luminescence, 30 min. inhibition, % at 5 µM. 21% of 96,000 active. AID 778;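 active = CYP2C19 inhibition above a set limit at 5 µM in the primary screen, cut at about 50% in these data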;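 also: plate controls were negative control wells for no effect and 2.5 mM tranylcypromine positive control for full effect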
CYP2C9 inh: inhibitors of human CYP2C9 | AID 777 | inhibition, % at 5 µM | 20% of 96,000 active | CYP2C9 Supersomes, luciferin-H conversion, luminescence;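 active = blocking of liver enzyme CYP2C9 beyond about 50% at 5 µM, limit read from the data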
Active calls of the source: *. An excerpt weighted towards active compounds, which were near 31% of everything screened.

SMILES	CYP2C9 act	PLAP activator	CYP2C19 activ	CYP2C19 inh	CYP2C9 inh
c1ccc2c(-c3nc(-c4ccncc4)no3)cccc2c1	0.8	0.9	0.1	89*	23
CCOC(=O)N1CCN(c2nc(-c3ccc(F)cc3)cs2)CC1	0.6	0.9	0.7	31	36
NC(=O)CNC(=O)[C@@H]1CC2(CC(c3ccc(Cl)cc3)=NO2)CN1C(=O)c1ccc(Br)cc1 (stereo not given in full)	0.9	1.4	1	4	10
CCOc1ccccc1N1CCN(S(=O)(=O)CC)CC1	0.8	1.4	0.7	35	24
C(=N\n1cnnc1SCc1ccccc1)/c1ccco1	0.8	1.1	0.9	12	19
O=C(Cn1c(-c2ccccc2)noc1=O)Nc1ccc(S(=O)(=O)N2CCOCC2)cc1	0.3	1	0.8	23	73*
CCC(C)Sc1nc(O)c(Cc2ccccc2)c(=O)[nH]1 (stereo not given)	0.8	1.5	0.9	8	23
CCCc1cc(C(=O)NCc2ccccc2)no1	0.9	0.9	0.4	58*	12
Cc1nc2ccccc2c(=O)n1/N=C/c1ccccc1	0.8	0.9	0.6	41	18
Cc1[nH]nc2c1C(c1cccc(O)c1)C1=C(CC(C)(C)CC1=O)N2 (stereo not given)	0.7	1.5	1	-1	32
COCCCNC(=O)Cn1nc(-c2ccc(C)cc2)ccc1=O	0.8	1.3	1	0	18
Oc1ccc2ccccc2c1N=Nc1ccccn1	0.3	0.9	0.8	25	67*
Cc1ccc(Oc2cc(C#N)c(C#N)cc2-n2nnc3ccccc32)cc1C	1.2	0.8	1.2	-22	-20
O=C(N1CCOCC1)N1CCCN(C(=O)N2CCOCC2)CC1	1.2	1	1	0	-19
COc1ccc(OCc2nnc(SC3CCOC3=O)n2-c2ccccc2)cc1 (stereo not given)	0.7	1.2	0.2	84*	27
O=C(NC1CCCCC1)C1CCCN(c2nnnn2-c2ccccc2)C1 (stereo not given)	0.6	1.1	0.5	55*	38
Cc1ccc2oc(-c3cccc(NC(=O)Cc4cccs4)c3)nc2c1	0.2	0.8	0.8	21	84*
COc1cc(NC(=O)C2CCCN2S(=O)(=O)c2ccc3c(c2)CCC(=O)N3)cc(OC)c1 (stereo not given)	0.4	1.6	0.9	14	60*
Cc1cc(NC(=O)c2ccc(COc3ccc(Cl)c(C)c3)o2)no1	0.8	0.8	0.7	30	18
Cc1nn(Cc2ccc(Cl)cc2)c2sc(C(=O)OCC(N)=O)cc12	0.2	0.8	0.9	13	76*
CCOC(=O)c1c(SC)nc(SC)c2c1CCC2	1.1	0.7	0.7	30	-13
N#C/C(=C(/O)CSc1nnc(Cc2cccs2)n1C1CCCCC1)c1nc2ccccc2[nH]1	0.6	2.7*	0.4	61*	37
Cc1cc(C)cc(CC2CC(=O)N(c3ccc4c(c3)OCCO4)C2=O)c1 (stereo not given)	1.1	0.9	1	4	-15
COc1ccccc1-c1cc(-c2ccccc2)nc(SC(C(N)=O)c2ccccc2)c1C#N (stereo not given)	0.7	1.1	0.9	12	30
COc1ccc(CCNC(=O)CCNS(=O)(=O)c2cccc3nsnc23)cc1OC	0.6	1.2	0.3	72*	35
SMILES	CYP2C9 act	PLAP activator	CYP2C19 activ	CYP2C19 inh	CYP2C9 inh
Cc1ccccc1C(=O)NNC(=O)c1ccc(F)cc1	1.1	1	0.4	62*	-14
CC(C(=O)OCC(=O)Nc1ccc(S(=O)(=O)N2CCCCC2)cc1)N1C(=O)c2ccccc2C1=O (stereo not given)	0.1	1.3	0.8	22	92*
O=C1c2ccccc2C(=O)N1Cc1nc(-c2ccncc2)no1	0.2	1.1	0.1	92*	84*
c1ccc(-c2nc3ccccc3nc2N2CCOCC2)cc1	0.8	0.9	0.5	52*	20
Cc1cccc(NC(=O)CSc2nnc(CSc3nc(C)cc(C)n3)o2)c1	0.6	1.1	0.1	89*	44
COc1ccc2[nH]c(=O)c(C(c3nnnn3C3CCCC3)N(C)C3CCCCC3)cc2c1 (stereo not given)	1.1	1	1	1	-7
OC(c1cccs1)(c1cccs1)C1C[N+]2(CF)CCC1CC2 (stereo not given)	1.1	0.7	0.9	5	-7
CCOC(=O)C1=C(NC(=O)c2ccc(Br)o2)Nc2ccccc2N=C1	0.4	1.1	0.9	13	60*
O=C(CSc1nc2ccccc2c(=O)n1CCCO)NCc1ccccc1	0.6	0.9	0.7	31	44
Cc1c(N=Cc2ccncc2)c(=O)n(-c2ccccc2)n1C	1.1	1	0.3	66*	-13
CCC(=O)Nc1nnc(SCC(=O)Nc2ccc(F)cc2)s1	1	1	0.6	42	3
COc1ccc2c(C)cc(N3CCN(c4ccc(F)cc4)CC3)nc2c1	2.3*	0.9	0.2	83*	-126
